# Reference: PubChem BioAssay (Tox21)
# Values joined by “and” are separate entries in the source; they are usually repeats but may differ in a detail not shown here. Equal values may be shown once. Records with an inconclusive call do not appear. A number with no mark means an inactive call. Active and inactive are the calls of the source. Calls come from the whole dose curve; as a rule, active = well fitted cell-killing curve with a large enough effect in the repeat runs; inconclusive = weak or mixed curves, or effect the other way; inactive = no such curve, though single readings can be large or run the other way.
# Experiment: qHTS assay to identify small molecule antagonists of the thyroid receptor (TR) signaling pathway - cell viability counter screen (AID 743064); note: nearly all actives have a fitted effect of over 50% in size
# Conditions: GH3.TRE-Luc viability, CellTiter-Fluor, 24 h; series mostly up to 70.3 µM; activity change, negative = cytotoxic: at the top concentration
# Description: National Center for Advancing Translational Sciences [NCATS]
# NIH Chemical Genomics Center [NCGC]
# U.S. Environmental Protection Agency [EPA]
# National Institutes of Environmental Health Sciences [NIEHS]
# National Toxicology Program [NTP]
# U.S. Food and Drug Administration [FDA]
# Thyroid receptor (TR), a nuclear hormone receptor, plays an important role in development, proliferation, differentiation, metabolism, brain function, and cardiovascular system. […] To profile the Tox21 10K compound library in TR signaling, a cell-based GH3-TRE-Luc assay (GH3.TRE-Luc cell line, developed by the laboratory of Dr. Albertinka J. Murk, Wageningen University) was used to measure the inhibition of TR. GH3 (rat pituitary tumor) cells stably expressing a TR activity sensor consisting of two TR response elements and a luciferase reporter gene. The cytotoxicity of the Tox21 compound library against the GH3.TRE-Luc cell line was tested in parallel by measuring the cell viability using CellTiter-Fluor assay (Promega, Madison, WI) in the same wells.
# Tox21 Assay Protocol Summary:
# GH3.TRE-Luc cells were dispensed at 1500 cells/4 uL/well into 1536-well white solid bottom plates using a Multidrop Combi dispenser (Thermo Fisher Scientific Inc., Waltham, MA). After the assay plates were incubated at 37 C for 4 hours, 23 nL of library compound or DMSO controls was transferred to the assay plates by a pintool station (Kalypsys, San Diego, CA), followed by addition of 1 ul of T3 (1 nM, final concentration in the wells) to stimulate TR transactivation. The assay plates were incubated at 37 C for 23.5 h, and then 1 uL of CellTiter-Fluor reagent (Promega, Madision, WI) of measuring cytotoxicity was added to each well using a Bioraptr Flying Reagent Dispenser (FRD) workstation (Beckman Coulter, Indianapolis, IN, USA). The plates were incubated at 37C and 5% CO2 for additional 30 min, and fluorescence intensity was measured by a ViewLux plate reader (PerkinElmer, Shelton, CT).
# % is set by controls: 0 for no effect and ±100 for the full control effect; potency is the fitted concentration of half-maximal effect.
Compound,"activity change, negative = cytotoxic",Potency
[O]=[Bi][O][Bi]=[O],-2.03%,
O=P(O)(O)C(O)(Cc1cnc2ccccn12)P(=O)(O)O,18.4%,
O=C1/C(=C\c2cccs2)CCC/C1=C\c1cccs1,-5.24%,
CCCCC/C=C\CCC(=O)N[C@H]1[C@H](Oc2c3cc4cc2Oc2ccc(cc2Cl)[C@@H](O[C@@H]2O[C@H](CO)[C@@H](O)[C@H](O)[C@H]2NC(C)=O)[C@@H]2NC(=O)[C@H](NC(=O)[C@@H]4NC(=O)[C@H]4NC(=O)[C@@H](Cc5ccc(c(Cl)c5)O3)NC(=O)[C@H](N)c3ccc(O)c(c3)Oc3cc(O)cc4c3)c3ccc(O)c(c3)-c3c(O[C@H]4O[C@H](CO)[C@@H](O)[C@H](O)[C@@H]4O)cc(O)cc3[C@@H](C(=O)O)NC2=O)O[C@H](CO)[C@@H](O)[C@@H]1O,9.44%,
CC(C)[C@@H](N)C(=O)O,13.8%,
CCc1ccc2c(c1)N(CC(C)CN(C)C)c1ccccc1S2 (stereo not given),,11.9 µM (active)
NC(=O)OC[C@@H]1[C@H](NC(=O)/C(=N\OCC(=O)O)c2csc(N)n2)C(=O)N1S(=O)(=O)O,12.6%,
C=C[C@]1(C)C[C@@H](OC(=O)CO)[C@]2(C)[C@H](C)CC[C@]3(CCC(=O)[C@H]32)[C@@H](C)[C@@H]1O,3.45%,
CC(=O)Nc1c(I)c(C(=O)O)c(I)c(N(C)C(C)=O)c1I,7.5%,
CO[C@H]1C[C@@H]2CC[C@@H](C)[C@@](O)(O2)C(=O)C(=O)N2CCCC[C@H]2C(=O)O[C@H]([C@H](C)C[C@@H]2CC[C@@H](OCCO)[C@H](OC)C2)CC(=O)[C@H](C)/C=C(\C)[C@@H](O)[C@@H](OC)C(=O)[C@H](C)C[C@H](C)/C=C/C=C/C=C/1C,,3.76 µM (active)
Cn1nnnc1SCC1=C(C(=O)O)N2C(=O)[C@@H](NC(=O)[C@H](O)c3ccccc3)[C@H]2SC1,10.6% [at 32.5 µM],
CC(=O)OC[C@H]1O[C@@H](O[C@H]2[C@H](O)[C@@H](OC(=O)c3ccccc3C(=O)O)[C@H](O)O[C@@H]2COC(C)=O)[C@H](O)[C@@H](OC(=O)c2ccccc2C(=O)O)[C@@H]1O,13.2%,
CCC(=O)O[C@]1(C(=O)CCl)[C@@H](C)C[C@H]2[C@@H]3C[C@H](F)C4=CC(=O)C=C[C@]4(C)[C@@]3(F)[C@@H](O)C[C@@]21C,-1.76%,
O=C(Cn1c(=O)sc2ccc(Cl)cc21)N1CCN(CCO)CC1,0.738%,
C=CCSSSCC=C,0.633%,
C/C1=C2N=C(/C=C3N=C(/C(C)=C4\[N-]C(C(CC(N)=O)C4(C)CCC(=O)NCC(C)OP(=O)([O-])OC4C(CO)OC(n5cnc6cc(C)c(C)cc65)C4O)C4(C)N=C1C(CCC(N)=O)C4(C)CC(N)=O)C(CCC(N)=O)C\3(C)C)C(CCC(N)=O)C/2(C)CC(N)=O.[CH3-].[Co+3] (stereo not given),,29.8 µM (active)
O=S(=O)(O)Oc1ccc(C(c2ccc(OS(=O)(=O)O)cc2)c2ccccn2)cc1,-10.7%,
O=C1NCCN1c1ncc([N+](=O)[O-])s1,-5.76% [at 32.5 µM],
CCCOc1cc(N)ccc1C(=O)OCCN(CC)CC,13.9% [at 32.5 µM],
CC(=O)OCC(=O)[C@@]12OC3(CCCC3)O[C@@H]1C[C@H]1[C@@H]3CCC4=CC(=O)C=C[C@]4(C)[C@@]3(F)[C@@H](O)C[C@@]12C,5%,

Compound,"activity change, negative = cytotoxic",Potency
CO/N=C(\C(=O)N[C@@H]1C(=O)N2C(C(=O)O)=C(CSc3nnnn3C)CS[C@H]12)c1csc(N)n1,0.43%,
O=C(O)COc1ccc(CCNS(=O)(=O)c2ccccc2)s1,10.5%,
CCC(C)[C@H]1O[C@]2(C=C[C@@H]1C)C[C@@H]1C[C@@H](C/C=C(\C)[C@@H](O[C@H]3C[C@H](OC)[C@@H](O[C@H]4C[C@H](OC)[C@H](NC(C)=O)[C@H](C)O4)[C@H](C)O3)[C@@H](C)/C=C/C=C3\CO[C@@H]4[C@H](O)C(C)=C[C@@H](C(=O)O1)[C@]34O)O2 (stereo not given in full),,2.66 µM (active) and 7.5 µM (active)
C[C@H](CCCC(C)(C)O)[C@H]1CC[C@H]2[C@@H]3CC=C4C[C@@H](O)CC[C@]4(C)[C@H]3CC[C@]12C,4.25%,
CC(=O)[C@@]1(O)CC[C@H]2[C@@H]3C=C(Cl)C4=CC(=O)[C@@H]5C[C@@H]5[C@]4(C)[C@H]3CC[C@@]21C,4.9%,
CC[C@H](C)[C@@H]1NC(=O)[C@H](Cc2ccc(O)cc2)NC(=O)[C@@H](N)CSSC[C@@H](C(=O)N2CCC[C@H]2C(=O)N[C@@H](CC(C)C)C(=O)NCC(N)=O)NC(=O)[C@H](CC(N)=O)NC(=O)[C@H](CCC(N)=O)NC1=O,18.1%,
NC(N)=NCC1COc2ccccc2O1 (stereo not given),-27.8%,
C=C[C@]1(C)C[C@@H](OC(=O)CSCCN(CC)CC)[C@]2(C)[C@H](C)CC[C@]3(CCC(=O)[C@H]32)[C@@H](C)[C@@H]1O,,10.6 µM (active)
C[C@]12C=CC(=O)N[C@@H]1CC[C@@H]1[C@@H]2CC[C@]2(C)[C@@H](C(=O)Nc3cc(C(F)(F)F)ccc3C(F)(F)F)CC[C@@H]12,11.2%,
O=P(O)(O)OC[C@H](O)CO,-14.2%,
COC(=O)CC[C@H](N)C(=O)O,-2.72%,
CCCCCCCCCCCCCCCCCCOP(=O)([O-])OC1CC[N+](C)(C)CC1,8.76% [at 32.5 µM],
CN1CCCC(CN2c3ccccc3Sc3ccccc32)C1 (stereo not given),,11.9 µM (active)
OCC(O)COc1ccc(Cl)cc1 (stereo not given),1.17%,
CC(C)(C)c1ccc(CN2CCN(C(c3ccccc3)c3ccc(Cl)cc3)CC2)cc1 (stereo not given),,33.5 µM (active)
C#C[C@]1(OC(C)=O)CC[C@H]2[C@@H]3CCC4=CC(=O)CC[C@@H]4[C@H]3CC[C@@]21C,-20.6%,
Cc1cccc(C)c1Nc1ncccc1C(=O)O,-11.6%,
CS(=O)(=O)NC(=O)CCC/C=C\C[C@H]1C(=O)C[C@@H](O)[C@@H]1/C=C/[C@H](O)COc1ccccc1,7.96%,
C#CCC(Cc1cnc2nc(N)nc(N)c2n1)c1ccc(C(=O)N[C@@H](CCC(=O)O)C(=O)O)cc1 (stereo not given in full),-2.37%,
Cc1ccc(S(=O)(=O)NC(=O)N[C@@H](C)Cc2ccccc2)cc1,9.1%,
